Measurements from PubChem BioAssay AID1445 (SRMLSC, 2008).
Where “and” joins values, the source holds several entries; their conditions need not be identical. Equal values may be shown once. The whole screen tested about 220,000 compounds, of which about 910 (0.41%) were called active. This is one part of a sample in which actives are shown more often than they occur.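 How the source made its calls: active means primary inhibition above the hit cutoff, then over 50% inhibition at one or more dose response concentrations (cut at about 23% in these data, passing the limit was not always enough); inconclusive means conflicting primary data, or primary hits not chosen for dose response; inactive means low primary inhibition, or under 50% at every dose.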 Results with a measured potency or affinity are listed apart. More than one record can exist for a structure, and the calls need not agree.

These compounds were tested against Aminopeptidase N (Plasmodium falciparum (isolate 3D7)) (UniProt O96935) (assay: malaria alanyl aminopeptidase activity blockers – biochemical, fluorogenic H-Leu-NHMec substrate, 1536-well (AID 1445;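 further: plate controls were DMSO full reaction for no effect and no enzyme background for full effect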)). Conditions: recombinant M1AAP, H-Leu-NHMec fluorogenic kinetic assay; at 30 µM, stronger effect = higher value unless noted.
Sequence of Aminopeptidase N (Plasmodium falciparum (isolate 3D7)) (O96935 whole entry, looked up): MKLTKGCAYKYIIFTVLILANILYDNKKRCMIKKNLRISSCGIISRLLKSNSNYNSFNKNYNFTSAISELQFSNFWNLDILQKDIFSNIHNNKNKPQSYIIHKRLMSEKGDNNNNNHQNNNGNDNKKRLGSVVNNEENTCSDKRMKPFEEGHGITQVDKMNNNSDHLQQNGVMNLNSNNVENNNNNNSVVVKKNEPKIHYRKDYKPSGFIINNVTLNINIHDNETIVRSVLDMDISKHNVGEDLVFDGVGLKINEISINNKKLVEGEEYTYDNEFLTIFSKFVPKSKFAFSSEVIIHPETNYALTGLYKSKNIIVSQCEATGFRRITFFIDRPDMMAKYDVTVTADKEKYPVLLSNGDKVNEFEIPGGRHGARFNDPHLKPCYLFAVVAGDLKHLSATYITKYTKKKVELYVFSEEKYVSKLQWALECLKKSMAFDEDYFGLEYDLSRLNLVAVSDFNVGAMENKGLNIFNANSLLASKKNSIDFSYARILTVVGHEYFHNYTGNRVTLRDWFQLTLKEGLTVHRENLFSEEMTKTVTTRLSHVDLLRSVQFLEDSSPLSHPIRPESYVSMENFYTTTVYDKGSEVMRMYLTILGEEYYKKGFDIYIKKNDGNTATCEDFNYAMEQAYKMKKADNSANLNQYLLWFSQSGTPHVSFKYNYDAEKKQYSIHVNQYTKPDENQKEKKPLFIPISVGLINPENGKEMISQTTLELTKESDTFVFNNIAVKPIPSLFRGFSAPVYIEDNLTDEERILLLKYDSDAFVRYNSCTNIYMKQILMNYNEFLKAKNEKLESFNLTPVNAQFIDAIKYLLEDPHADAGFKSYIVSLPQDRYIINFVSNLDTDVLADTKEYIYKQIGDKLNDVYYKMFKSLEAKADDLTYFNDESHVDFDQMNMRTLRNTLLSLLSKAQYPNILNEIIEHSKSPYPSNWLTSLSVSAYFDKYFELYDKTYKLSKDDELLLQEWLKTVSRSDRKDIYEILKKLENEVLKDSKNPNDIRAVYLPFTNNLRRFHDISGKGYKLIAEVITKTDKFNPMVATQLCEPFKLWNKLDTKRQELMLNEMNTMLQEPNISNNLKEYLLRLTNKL

Row | SMILES | inhibition
1 | CCOc1ccccc1CN1CCN(Cc2[nH]c3ccccc3c2C)CC1CCO (stereo not drawn) | -0.18% (inactive)
2 | CN(c1ccccc1C(=O)Nc1ccc(F)c(F)c1)S(C)(=O)=O | 0.14% (inactive)
3 | COc1ccc(C2=NOC(C(=O)Nc3cc(C)on3)C2)cc1OC (stereo not drawn) | 9.84% (inactive)
4 | COc1ccccc1N1CCN(C(=O)CSc2ccccc2)CC1 | -1.68% (inactive)
5 | O=C1CCC(=O)N1N1C(=O)C2C3c4ccccc4C(c4ccccc43)C2C1=O (stereo not drawn) | 0.65% (inactive)
6 | Cc1ccc(SCC(=O)Nc2ccccc2C(=O)O)cc1 | -0.6% (inactive)
7 | C=CCN=C1S/C(=C\c2ccc(Cl)cc2)C(=O)N1CC=C | 3.89% (inactive)
8 | CCN(CC)CC(C)CNC(=O)CN1C(=O)CSc2ccc(S(=O)(=O)N3CCOCC3)cc21 (stereo not drawn) | 8.54% (inactive)
9 | O=C(O)C(Cc1ccccc1)N1C(=O)/C(=C/c2cccs2)SC1=S (stereo not drawn) | 11.1% (inactive)
10 | CS(=O)(=O)N1CCC(C(=O)Nc2cccc(Cl)c2)CC1 | -2.4% (inactive)
11 | C=CCn1c(=N)c(C(=O)NCCCOC)cc2c(=O)n3ccccc3nc21 | 13.6% (inactive)
12 | N#Cc1c(-c2ccccc2)nc(SCC(=O)Nc2nnc(C(F)(F)F)s2)[nH]c1=O | 17.8% (inactive)
13 | CCOC(=O)C1C(=O)CC(C)(O)C(C(=O)OCC)C1c1ccc(Br)cc1 (stereo not drawn) | 11.1% (inactive)
14 | Brc1cc2c(cc1C1Nc3ccccc3C3C=CCC31)OCO2 (stereo not drawn) | 6.9% (inactive)
15 | O=C(Nn1cc(C(=O)Nc2ccc(F)cc2F)c2ccccc2c1=O)c1cnccn1 | 5.45% (inactive)
16 | O=C(Cn1nnc2ccccc2c1=O)N[C@@H](Cc1ccccc1)C(=O)O | 2.79% (inactive)
17 | CCCc1ccc(-c2ccc(F)c(N)c2)nc1 | 6.24% (inactive)
18 | O=C(O)c1cc(-c2ccco2)nc2ccc(Br)cc12 | 5.53% (inactive) and 27.5% (active)
19 | COCC1CCN(Cc2cn(-c3ccccc3F)nc2-c2cc(C)sc2C)CC1 | 0.56% (inactive)
20 | COc1ccc(S(=O)(=O)Nc2ccc(O)c(Sc3ncn[nH]3)c2)cc1 | 18% (inactive)
21 | CCOc1ccc(N2CC(C(=O)Nc3ccc(S(=O)(=O)Nc4ncccn4)cc3)CC2=O)cc1 (stereo not drawn) | 20.6% (inactive)
22 | COc1cc(/C=C2/C(=N)N3C(c4ccccc4)=CSC3=NC2=O)ccc1OCC(=O)O | 8.04% (inactive)
23 | COCc1c(Br)c(C)nc(OCC(=O)N/N=C/c2cc(C)n(-c3ccc([N+](=O)[O-])cc3)c2C)c1C#N | 12% (inactive)
24 | CSc1nnc(-c2cc[n+](C)cc2)n1CCO | -2.01% (inactive)

Row | SMILES | inhibition
25 | O=C(/C=C/c1cccc([N+](=O)[O-])c1)NCc1ccc2c(c1)OCO2 | 6.01% (inactive)
26 | C/C(CC(=O)Nc1cccc(C(F)(F)F)c1)=N/NC(=O)C(=O)NCCO | 8.99% (inactive)
27 | CCOC(=O)c1c(NC(=O)c2ccc(-n3cnnn3)cc2)sc2c1CCCC2 | 3.69% (inactive)
28 | COc1ccccc1NS(=O)(=O)c1ccc(Cl)c(NC(=S)NC(=O)C2CCCC2)c1 | 6.44% (inactive)
29 | COc1cc(/C=C2\SC(c3ccc(C)cc3)=NC2=O)ccc1O | 9.74% (inactive)
30 | CCOC(=O)COc1ccc(Br)cc1C1NC(=O)NC(C)=C1C(=O)NCc1ccccc1 (stereo not drawn) | -5.37% (inactive)
31 | CCCCNC(=O)C1CCN(S(=O)(=O)c2cnc[nH]2)CC1 | 14.7% (inactive)
32 | N=c1c(C(=O)NCc2ccco2)cc2c(=O)n3ccccc3nc2n1CCc1ccccc1 | 9.03% (inactive)
33 | COC(=O)CCC(=O)N1CCOCCOCCOCC1 | 3.89% (inactive)
34 | COc1ccc(C(=O)Nc2cccc(OC)c2)cc1 | 1.64% (inactive)
35 | CN1C(=O)c2ccc(C(=O)NCc3ccccc3)cc2C1=O | 5.4% (inactive)
36 | CCOC(=O)Cc1nnc(NC(=O)CSc2nnc3c4ccccc4n(C(C)C)c3n2)s1 | 10.5% (inactive)
37 | CN(C)c1ccc(/C=C2\C(=N)N3C(=NC2=O)Sc2cc(S(C)(=O)=O)ccc23)cc1 | 12.4% (inactive)
38 | O=C(CN(c1ccccc1)S(=O)(=O)c1ccccc1)NCCSc1nc2ccccc2s1 | 4.5% (inactive)
39 | CN1C(=O)C(C(=O)NC(C)(C)C)C2c3ccccc3OC13CCCCC23 (stereo not drawn) | 24.3% (active)
40 | CC(=O)NN1C(=O)c2ccccc2NC1c1ccoc1 (stereo not drawn) | 4.92% (inactive)
41 | CCCCc1[nH]c(=O)c(C#N)c2c1CSC(C)(C)C2 | 23.7% (active)
42 | O=C(COc1ncnc2c(Cl)cc(Cl)cc12)N1CCN(S(=O)(=O)c2ccccc2)CC1 | 5.95% (inactive)
43 | COC(=O)c1ccc(Sc2ccc(C)cc2)c(N)c1 | 11.3% (inactive)
44 | Cc1ccc(S(=O)(=O)Oc2ccccc2/C=N/NC(=O)c2nn(C)cc2[N+](=O)[O-])cc1 | 9.1% (inactive)
45 | CCOC(=O)c1oc2ccccc2c1CN1CCN(C)CC1 | 0.88% (inactive)
46 | CCN1C(=O)c2cccc3c(S(=O)(=O)Nc4ccccc4)ccc1c23 | 6.99% (inactive)
47 | C=CCc1cccc2cc(C(=O)NNC(=O)c3ccncc3)c(=O)oc12 | 20.9% (inactive)
48 | CC(C)COC(=O)N(C)c1ccc(C(O)(C(F)(F)F)C(F)(F)F)cc1 | 11.6% (inactive)
